The record followed here is PubChem BioAssay (EPA / NIEHS).

Records with an inconclusive call do not appear. Active and inactive are the calls of the source. The calls were made as follows: active = hit-call score of the fitted dose curve at least 0.9, where 1 is the maximum; inconclusive = response in the unintended direction; inactive = score below 0.9.

The target of the test is human Serotonin Transporter (SERT), SLC6A4 (gene 6532) (UniProt P31645). Nature of the test: NVS_TR_hSERT: NovaScreen (NVS) Transporter Assay for human Serotonin Transporter (SERT) (AID 2283372). The method, boiled down: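 Human platelet membrane preparation; displacement of radioligand from serotonin transporter measured after 1 h by filtration and scintillation counting. Single 25 uM duplicate screen, then concentration series for actives, with DMSO as negative baseline.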
Chain of human Serotonin Transporter (SERT), SLC6A4 (gene 6532) (P31645 whole entry, looked up): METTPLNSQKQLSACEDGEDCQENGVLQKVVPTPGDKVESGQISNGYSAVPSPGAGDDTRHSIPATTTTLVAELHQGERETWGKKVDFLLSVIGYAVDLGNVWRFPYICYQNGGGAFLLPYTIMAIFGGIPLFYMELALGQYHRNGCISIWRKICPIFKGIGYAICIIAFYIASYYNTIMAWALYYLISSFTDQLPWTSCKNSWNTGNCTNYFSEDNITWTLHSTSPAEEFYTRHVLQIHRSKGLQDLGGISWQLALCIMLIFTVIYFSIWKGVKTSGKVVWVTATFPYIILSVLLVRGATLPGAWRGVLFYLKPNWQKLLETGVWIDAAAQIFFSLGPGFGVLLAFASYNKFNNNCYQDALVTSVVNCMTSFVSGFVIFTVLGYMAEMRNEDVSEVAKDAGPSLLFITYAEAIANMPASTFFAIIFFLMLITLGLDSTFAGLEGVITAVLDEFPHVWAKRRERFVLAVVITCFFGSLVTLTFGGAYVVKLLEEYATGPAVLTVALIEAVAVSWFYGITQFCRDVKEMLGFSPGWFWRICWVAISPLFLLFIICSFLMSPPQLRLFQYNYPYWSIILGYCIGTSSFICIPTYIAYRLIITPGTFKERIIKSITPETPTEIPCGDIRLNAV
Regarding `ClC1=C(Cl)C2(Cl)C3C(Cl)C(Cl)CC3C1(Cl)C2(Cl)Cl` (stereo not drawn), the molecule was called inactive.

Regarding `CCCN(CCC)c1c([N+](=O)[O-])cc(C(C)C)cc1[N+](=O)[O-]`, the molecule was called inactive. To `Cc1ccc(N)cc1N` belongs “inactive”.
